Bioassay records from PubChem BioAssay.
DAX1 inh-1: DAX1 (NR0B1) inhibitors, primary screen, cell-based, HEK293, Gal4-DAX1, luciferase luminescence | Nuclear receptor subfamily 0 group B member 1 (Homo sapiens), P51843 | HEK293 Gal4-DAX1 luciferase reporter | inhibition, % at 6.75 µM | actives 0.99% (n = 340,000) | AID 504766, 2011;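 active means inhibition above the mean over all tested compounds plus 3 SD, cut at about 4.2% in these data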;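 further: 0% = DAX1-transfected cells with DMSO and 100% = empty-vector control cells with DMSO; inhibition shows as a rise in luminescence from relieved DAX1 repression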
Target sequence (P51843 207-470 limits assumed): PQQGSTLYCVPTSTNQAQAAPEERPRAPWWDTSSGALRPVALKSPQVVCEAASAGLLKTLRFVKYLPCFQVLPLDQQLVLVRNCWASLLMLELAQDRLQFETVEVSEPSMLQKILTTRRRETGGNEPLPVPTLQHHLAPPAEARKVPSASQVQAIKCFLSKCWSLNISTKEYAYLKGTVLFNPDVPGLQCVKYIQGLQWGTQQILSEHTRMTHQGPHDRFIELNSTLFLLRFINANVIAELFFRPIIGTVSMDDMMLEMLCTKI
FXN GAA850 act: FXN promoter activators, primary screen, cell-based, luciferase luminescence, HEK293 lucGAA850; activation, % at 6 µM; HEK293 lucGAA850 FXN promoter luciferase reporter, 24 h; percent of 10 µM SAHA response; actives 0.56% (n = 360,000);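 active means activation above the average of all compounds screened plus 3 SD, cutoff fixed separately per campaign, cut at about 7.5% in these data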;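 further: 0% = DMSO wells and 100% = 10 µM SAHA wells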
DAX1 inh-2: DAX1 (NR0B1) inhibitors on StAR promoter, primary screen, cell-based, luminescence, SF-1 (NR5A1), full-length DAX-1; actives 1.1% (n = 370,000); inhibition, % at 6.8 µM; HEK293T StAR-luciferase reporter, SF-1/DAX-1 repression relief; AID 652010, 2013;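 active means inhibition above the mean over all tested compounds plus 3 SD, cut at about 3.6% in these data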;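 further: 0% = DAX-1 cells with DMSO and 100% = cells lacking DAX-1 with DMSO; higher inhibition means more luminescence from relief of DAX-1 repression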
hcDAF-12 act: H. contortus DAF-12 nuclear receptor activators, primary screen, cell-based, luminescence, HEK293, lit1-tk-luc reporter; HEK293 hcDAF-12 lit1-tk-luc reporter; 0% DMSO, 100% Δ7-dafachronic acid; activation, % at 6.8 µM; actives 1.4% (n = 370,000);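 active means activation above the mean of all tested compounds plus 3 SD, cut at about 5.5% in these data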;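 further: 100% = response to 3 µM Δ7-dafachronic acid high control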
ssDAF-12 act: S. stercoralis DAF-12 nuclear receptor activators, primary screen, cell-based, luminescence, HEK293, GRIP1 co-expression, lit1-tk-luc; actives 1% (n = 370,000); AID 652126, 2013; HEK293 ssDAF-12/GRIP1 lit1-tk-luc reporter; % of 3 µM dafachronic acid response; activation, % at 6.8 µM;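 active means activation above the mean over all tested compounds plus 3 SD, cut at about 0.9% in these data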;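 further: 0% = DMSO-only wells and 100% = 3 µM delta7-dafachronic acid wells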
hgDAF-12 ag: H. glycines DAF-12 receptor agonists, primary screen, cell-based, luminescence, HEK293, GAL4 fusion, UAS-luciferase; HEK293 GAL4-hgDAF12 UAS-luciferase reporter, agonist luminescence; normalized to butyrate control; activation, % at 6.8 µM; actives 1.8% (n = 370,000); AID 687014, 2013;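 active means activation above a cutoff set at the mean of all screened compounds plus 3 SD, cut at about 10% in these data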;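 further: 0% = DMSO wells and 100% = sodium butyrate wells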
LXR ag: LXR agonists, Gal4 luciferase reporter, confirmation, counter-screen for hcDAF-12 agonist project, cell-based, luminescence, HEK293, H. contortus campaign. HEK293 Gal4-LXR tk-luc reporter, 24 h; normalized: DMSO 0%, positive control 100%. shares compounds with hcDAF-12 act. activation, % at 6.8 µM. 3,400 tested, under 10 active;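 active means mean percent activation of the reporter above a cutoff set as the average over tested compounds plus their standard deviation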
hcDAF12 ag: H. contortus DAF-12 receptor agonists, confirmation, cell-based, luminescence, HEK293, lit1-tk-luc, triplicate. activation, % at 6.8 µM. shares compounds with hcDAF-12 act. AID 743032, 2013. HEK293 hcDAF-12 lit1-tk-luc reporter; % of Δ7-dafachronic acid response. actives 61% (n = 3,400);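 active means mean activation across triplicate tests above the threshold derived from the earlier primary screen, cut at about 5.5% in these data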;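 further: 0% = DMSO only wells and 100% = 3 µM Δ7-dafachronic acid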
* hit, by the source's call; x = no result shown. Most compounds without a hit are left out; they make up all but 4.5% or so of the library.

SMILES | DAX1 inh-1 | FXN GAA850 act | DAX1 inh-2 | hcDAF-12 act | ssDAF-12 act | hgDAF-12 ag | LXR ag | hcDAF12 ag
COc1ccccc1NC(=O)Nc1cccc(NC(C)=O)c1 | 0 | 0 | 0 | -2 | -2 | -3 | x | x
Cc1ccc(-n2nnc(-c3cnc4ccccc4c3)n2)cc1 | 5.1* | 5 | 2 | 9.9* | 1.6* | 10 | 2 | 14*
CC(=O)N1CCCN(C(=O)CN2C(=O)CC(C)(C)S(=O)(=O)c3ccccc32)CC1 | x | x | 1 | -1 | 0 | -4 | x | x
Cn1nnnc1SCc1nc2ccccc2s1 | 2 | 4 | 1 | 8.7* | 2.1* | 5 | 0 | 8.5*
CC(C)=CCC/C(C)=C/CNC(=O)C[C@H]1C[C@H](C(=O)N2CCOCC2)[C@@]2(CCC3CCCC3)c3[nH]c4cc(-c5ccco5)ccc4c3CCN2C1=O | 0 | 0 | 1 | -1 | -1 | -5 | x | x
Clc1cccc(CN2CCc3c([nH]c4ccccc34)C2)c1Cl | 1 | 2 | 0 | 7.0* | -1 | 1 | 0 | -1
COc1ccc(C=NN(C)C(=O)Nc2cccc(Cl)c2)cc1OC | x | x | -1 | -2 | -2 | 1 | x | x
Cc1ccc(/C(O)=C2\C(=O)C(=O)N(Cc3cccnc3)C2c2ccccc2[N+](=O)[O-])cc1 (stereo not given) | 0 | 3 | 2 | 9.7* | 1.7* | 13* | 0 | 6.8*
O=[N+]([O-])c1cccnc1N1CCCCC1 | 0 | 3 | 0 | -1 | -1 | 0 | x | x
O=C(O)c1cccnc1C(=O)N1CCc2c([nH]c3ccccc23)C1C(F)(F)F (stereo not given) | x | -3 | 0 | 0 | -1 | 0 | x | x
Cn1c(C(=O)Nc2ccccc2)cc2sccc21 | 4 | 5 | 1 | 7.0* | 1.4* | 11* | 1 | 12*
Cc1ccc(-n2[nH]c(C)c(C=NC34CN5CN(CN(C5)C3)C4)c2=O)cc1C | 2 | 4 | 1 | -1 | -1 | 1 | x | x
COc1ccc(CCNC(=O)CCNC(=O)c2ccco2)cc1 | 0 | -1 | 0 | 6.8* | -1 | 2 | 0 | 0
O=C(NC(=S)Nc1ccccc1O)c1ccccc1Cl | 0 | 3 | 2 | 7.7* | 1.5* | 13* | 0 | 6.2*
COc1ccc(Cl)cc1S(=O)(=O)N1CCN=C1C | 1 | 0 | 1 | 12* | 1.6* | -1 | 0 | 2
O=C(COc1ccc(Br)cc1)N1CCc2ccccc21 | 2 | 5 | 2 | 1 | -2 | 7 | x | x
CCOC(=O)c1sc(NC(=O)Cc2ccc(F)cc2)nc1C | 1 | 0 | 0 | 0 | -1 | 1 | x | x
COc1cc(C(C#N)N2N=C(c3ccccc3)CC2c2ccccc2)ccc1O (stereo not given) | 1 | 0 | 1 | 7.9* | 1.4* | 12* | 0 | 3
O=C(c1cc(-c2ccc(Br)cc2)on1)N1CCOCC1 | 0 | 3 | 3 | 7.2* | 0 | 13* | 1 | 5
Cn1c(CC(=O)Nc2ccccc2)nnc1SCC(=O)NC1=NCCS1 | 0 | 0 | 0 | 7.6* | -1 | 1 | 0 | -1
O=C(NC1CCCCC1)c1ccc2c(c1)OCCO2 | 1 | 1 | 2 | 5 | 0 | 6 | x | x
CCOc1ccc2nc(N3CCCC(C(=O)NCCCN4CCOCC4)C3)sc2c1 (stereo not given) | 1 | 5 | 3 | 4 | -1 | 4 | x | x
COc1ccc(-n2nc3cc(N)c(Br)cc3n2)cc1 | 5.8* | 3 | 2 | 13* | 1.2* | 13* | 1 | 12*
COC(=O)C1=NN(c2ccccc2OC)C2C(=O)N(c3ccccc3OC)C(=O)C12 (stereo not given) | 0 | -1 | 1 | 7.2* | 0 | 2 | 0 | 0
COc1ccccc1NC(=O)C(C)OC(=O)C(C)SCC(=O)Nc1ccc(C)cc1 (stereo not given) | 0 | 1 | 1 | 0 | -1 | -1 | x | x
SMILES | DAX1 inh-1 | FXN GAA850 act | DAX1 inh-2 | hcDAF-12 act | ssDAF-12 act | hgDAF-12 ag | LXR ag | hcDAF12 ag
Cc1ccc(CN2CCN(CC3CC4C=CC3C4)CC2)cc1 (stereo not given) | -1 | 0 | 0 | -1 | -1 | -3 | x | x
CCOC(=O)N1CCN(C(=O)C[C@@H]2C(=O)N(Cc3ccc(OC)cc3)/C3=C/CCCCC[C@@]32C(=O)OCC)CC1 | x | x | 0 | -2 | -2 | 1 | x | x
Cc1cccc(-c2cnc3cccnn23)c1 | x | 2 | 2 | -2 | -1 | 7 | x | x
Cc1ccccc1-c1nc(-c2ccc(Br)o2)no1 | 4 | 4 | 1 | 17* | 2.3* | 10 | 1 | 12*
O=C(NC(=S)Nc1ccccc1N1CCCCC1)c1cccs1 | -1 | 6 | -1 | 4 | -1 | 1 | x | x
Cc1ccc(C(=O)NC(=S)Nc2cc(-c3nc4ccccc4s3)ccc2C)cc1 | 3 | 4 | 2 | 7.2* | 1.4* | 12* | 1 | 6.0*
O=C(c1cccc(F)c1)N(Cc1ccccn1)CC1CCCO1 (stereo not given) | x | x | 0 | -1 | 0 | -1 | x | x
N#Cc1cccc(NC(=O)OCCCN2CCC3(CCCCC3)C2=O)c1 | x | x | -1 | -3 | -1 | -2 | x | x
CCN1c2ccccc2NC2C1C(C(C)=O)C(=O)N2c1ccc(Cl)cc1 (stereo not given) | 0 | 0 | 0 | 8.8* | 0 | -3 | 0 | 0
Cc1ccc(S(=O)(=O)N(C)[C@H]2C[C@H]3c4cc(N5CCOCC5)ccc4CCN3C[C@H]2[C@H](C)O)cc1 | x | x | 0 | -2 | -1 | 2 | x | x
